Laboratory results reported in paper PMC7862700, “An all-to-all approach to the identification of sequence-specific readers for epigenetic DNA modifications on cytosine”.

Experiments:
Experiment in all cases: DAPPL (digital affinity profiling via proximity ligation, sequencing); 10 mM Tris-HCl pH 7.5, 50 mM NaCl, 1 mM DTT, 4% glycerol, room temperature, 30 min; GST-TFs on glutathione beads, 16-mer random dsDNA library, 0.1% formaldehyde crosslink after washing; high values mean tight binding
FLI1 = target: T1, FLI1 (Homo sapiens, UniProt Q01543 1-452); conditions: protein: recombinant; tags: N-terminal GST; dsDNA, one strand shown
T1 sequence: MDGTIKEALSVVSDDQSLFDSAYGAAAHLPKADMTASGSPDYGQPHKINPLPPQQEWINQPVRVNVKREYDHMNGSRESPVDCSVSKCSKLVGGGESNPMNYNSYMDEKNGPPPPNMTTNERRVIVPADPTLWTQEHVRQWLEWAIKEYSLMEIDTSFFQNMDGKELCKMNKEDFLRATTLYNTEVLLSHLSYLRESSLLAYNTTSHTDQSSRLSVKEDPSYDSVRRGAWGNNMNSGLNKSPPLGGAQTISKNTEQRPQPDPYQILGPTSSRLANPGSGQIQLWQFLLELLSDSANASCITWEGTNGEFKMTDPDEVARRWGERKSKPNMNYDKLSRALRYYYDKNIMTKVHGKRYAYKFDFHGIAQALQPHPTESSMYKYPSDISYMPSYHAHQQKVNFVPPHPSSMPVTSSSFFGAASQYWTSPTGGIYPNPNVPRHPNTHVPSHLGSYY
Summary of the method: (§1)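 Pools were built from human transcription factors expressed in yeast as GST fusions, captured on glutathione beads and DNA-barcoded, along with a tag-only sample. Incubation with 200 nmole of a 16-mer random double-stranded DNA library lasted 30 min at room temperature in Tris/NaCl/DTT/glycerol buffer, and was followed by washing, 0.1% formaldehyde crosslinking, proximity ligation, PCR amplification and Illumina NextSeq500 sequencing. Binding signal is the quotient of each hexamer's read frequency for a factor and its frequency for the tag-only sample.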

ELK1 = target: T2, ELK1 (Homo sapiens, UniProt P19419 1-428); conditions: protein: recombinant; tags: N-terminal GST; dsDNA, one strand shown
T2 sequence: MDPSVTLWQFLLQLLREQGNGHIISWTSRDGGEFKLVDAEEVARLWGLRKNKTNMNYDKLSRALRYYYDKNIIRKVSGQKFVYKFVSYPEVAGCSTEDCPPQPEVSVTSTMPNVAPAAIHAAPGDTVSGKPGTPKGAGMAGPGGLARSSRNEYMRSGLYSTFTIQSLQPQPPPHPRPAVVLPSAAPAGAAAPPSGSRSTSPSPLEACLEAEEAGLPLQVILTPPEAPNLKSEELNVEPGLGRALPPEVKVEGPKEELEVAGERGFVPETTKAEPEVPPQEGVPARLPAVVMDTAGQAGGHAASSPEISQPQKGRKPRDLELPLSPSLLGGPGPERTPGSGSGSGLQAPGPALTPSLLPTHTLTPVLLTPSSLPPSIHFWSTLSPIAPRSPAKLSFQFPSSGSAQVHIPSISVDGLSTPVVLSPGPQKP
Summary of the method: as §1

GABPA = target: T3, GABPA (Homo sapiens, UniProt Q06546 1-454); conditions: protein: recombinant; tags: N-terminal GST; dsDNA, one strand shown
T3 sequence: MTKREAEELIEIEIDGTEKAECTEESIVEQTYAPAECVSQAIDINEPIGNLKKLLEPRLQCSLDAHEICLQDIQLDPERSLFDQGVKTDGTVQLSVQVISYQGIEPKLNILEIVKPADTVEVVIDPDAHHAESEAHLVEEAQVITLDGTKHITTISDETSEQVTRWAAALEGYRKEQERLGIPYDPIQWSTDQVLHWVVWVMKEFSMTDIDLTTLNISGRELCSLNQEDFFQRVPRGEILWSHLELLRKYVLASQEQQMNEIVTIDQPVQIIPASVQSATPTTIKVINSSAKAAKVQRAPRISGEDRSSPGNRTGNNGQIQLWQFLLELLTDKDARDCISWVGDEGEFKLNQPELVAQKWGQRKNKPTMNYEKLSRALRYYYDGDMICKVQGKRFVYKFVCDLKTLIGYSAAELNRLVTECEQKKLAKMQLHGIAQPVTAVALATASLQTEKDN
Summary of the method: as §1

ERG = target: T4, ERG (Homo sapiens, UniProt P11308 1-479); conditions: protein: recombinant; tags: N-terminal GST; dsDNA, one strand shown
T4 sequence: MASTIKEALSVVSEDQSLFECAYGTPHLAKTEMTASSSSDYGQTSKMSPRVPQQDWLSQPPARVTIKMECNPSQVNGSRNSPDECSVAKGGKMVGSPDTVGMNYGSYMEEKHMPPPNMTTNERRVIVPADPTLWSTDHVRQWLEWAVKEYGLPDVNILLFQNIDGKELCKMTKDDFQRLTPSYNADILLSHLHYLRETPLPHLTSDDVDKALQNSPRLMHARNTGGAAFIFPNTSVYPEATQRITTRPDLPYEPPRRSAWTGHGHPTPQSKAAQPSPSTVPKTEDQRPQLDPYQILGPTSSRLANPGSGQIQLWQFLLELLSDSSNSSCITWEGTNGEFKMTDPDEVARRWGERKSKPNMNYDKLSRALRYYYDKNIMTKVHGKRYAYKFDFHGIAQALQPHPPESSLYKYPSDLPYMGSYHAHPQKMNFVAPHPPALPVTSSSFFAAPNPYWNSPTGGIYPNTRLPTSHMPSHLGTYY
Summary of the method: as §1

ELF1 = ELF1 (Homo sapiens, UniProt P32519 1-619); conditions: protein: recombinant; tags: N-terminal GST; dsDNA, one strand shown
Summary of the method: as §1

EHF = target: T5, EHF (Homo sapiens, UniProt Q9NZC4 1-300); conditions: protein: recombinant; tags: N-terminal GST; dsDNA, one strand shown
T5 sequence: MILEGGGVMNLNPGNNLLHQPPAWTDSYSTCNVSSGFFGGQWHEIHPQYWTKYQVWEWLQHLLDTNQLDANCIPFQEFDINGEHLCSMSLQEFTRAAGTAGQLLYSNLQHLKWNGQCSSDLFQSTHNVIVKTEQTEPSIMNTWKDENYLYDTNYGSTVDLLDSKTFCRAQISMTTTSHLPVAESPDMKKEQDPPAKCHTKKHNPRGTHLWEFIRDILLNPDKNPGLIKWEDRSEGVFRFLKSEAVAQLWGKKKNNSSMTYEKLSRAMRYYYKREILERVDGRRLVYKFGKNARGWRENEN
Summary of the method: as §1

SPI1 = SPI1 (Homo sapiens, UniProt P17947 1-270); conditions: protein: recombinant; tags: N-terminal GST; dsDNA, one strand shown
Summary of the method: as §1

SPIB = SPIB (Homo sapiens, UniProt Q01892 1-262); conditions: protein: recombinant; tags: N-terminal GST; dsDNA, one strand shown
Summary of the method: as §1

ELK3 = target: T6, ELK3 (Homo sapiens, UniProt P41970 1-407); conditions: protein: recombinant; tags: N-terminal GST; dsDNA, one strand shown
T6 sequence: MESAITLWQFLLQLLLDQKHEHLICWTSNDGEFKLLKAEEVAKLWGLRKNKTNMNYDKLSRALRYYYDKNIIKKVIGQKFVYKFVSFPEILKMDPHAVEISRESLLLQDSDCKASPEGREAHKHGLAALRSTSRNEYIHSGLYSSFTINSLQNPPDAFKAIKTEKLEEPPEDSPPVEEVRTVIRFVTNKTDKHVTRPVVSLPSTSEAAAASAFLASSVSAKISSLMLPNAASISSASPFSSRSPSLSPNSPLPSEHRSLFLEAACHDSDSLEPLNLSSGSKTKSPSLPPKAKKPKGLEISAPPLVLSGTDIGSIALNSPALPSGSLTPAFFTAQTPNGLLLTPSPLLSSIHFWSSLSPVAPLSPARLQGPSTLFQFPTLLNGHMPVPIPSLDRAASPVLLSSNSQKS
Summary of the method: as §1

FEV = target: T7, FEV (Homo sapiens, UniProt Q99581 1-238); conditions: protein: recombinant; tags: N-terminal GST; dsDNA, one strand shown
T7 sequence: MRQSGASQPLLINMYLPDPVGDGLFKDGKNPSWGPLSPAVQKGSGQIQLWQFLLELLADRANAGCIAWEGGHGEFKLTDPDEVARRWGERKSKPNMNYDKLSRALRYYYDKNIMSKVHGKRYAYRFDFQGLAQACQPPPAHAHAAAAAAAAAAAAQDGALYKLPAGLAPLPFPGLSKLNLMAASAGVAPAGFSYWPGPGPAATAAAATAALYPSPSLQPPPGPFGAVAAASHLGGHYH
Summary of the method: as §1

ETV5 = ETV5 (Homo sapiens, UniProt P41161 1-510); conditions: protein: recombinant; tags: N-terminal GST; dsDNA, one strand shown
Summary of the method: as §1

HSF1 = HSF1 (Homo sapiens, UniProt Q00613 1-529); conditions: protein: recombinant; tags: N-terminal GST; chain copies: 3; dsDNA, one strand shown
Summary of the method: as §1

SPIC = target: T8, SPIC (Homo sapiens, UniProt Q8N5J4 1-248); conditions: protein: recombinant; tags: N-terminal GST; dsDNA, one strand shown
T8 sequence: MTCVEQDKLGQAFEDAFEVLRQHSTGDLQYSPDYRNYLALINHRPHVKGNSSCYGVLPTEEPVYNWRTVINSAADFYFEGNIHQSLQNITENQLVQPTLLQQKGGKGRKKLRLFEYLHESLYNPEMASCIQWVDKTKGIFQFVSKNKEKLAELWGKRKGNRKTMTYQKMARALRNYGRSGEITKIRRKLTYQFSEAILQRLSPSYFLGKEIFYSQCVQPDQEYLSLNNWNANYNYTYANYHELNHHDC
Summary of the method: as §1

ELF4 = ELF4 (Homo sapiens, UniProt Q99607 1-663); conditions: protein: recombinant; tags: N-terminal GST; dsDNA, one strand shown
Summary of the method: as §1

ELK4 = target: T9, ELK4 (Homo sapiens, UniProt P28324-2 1-405); conditions: protein: recombinant; tags: N-terminal GST; dsDNA, one strand shown
T9 sequence: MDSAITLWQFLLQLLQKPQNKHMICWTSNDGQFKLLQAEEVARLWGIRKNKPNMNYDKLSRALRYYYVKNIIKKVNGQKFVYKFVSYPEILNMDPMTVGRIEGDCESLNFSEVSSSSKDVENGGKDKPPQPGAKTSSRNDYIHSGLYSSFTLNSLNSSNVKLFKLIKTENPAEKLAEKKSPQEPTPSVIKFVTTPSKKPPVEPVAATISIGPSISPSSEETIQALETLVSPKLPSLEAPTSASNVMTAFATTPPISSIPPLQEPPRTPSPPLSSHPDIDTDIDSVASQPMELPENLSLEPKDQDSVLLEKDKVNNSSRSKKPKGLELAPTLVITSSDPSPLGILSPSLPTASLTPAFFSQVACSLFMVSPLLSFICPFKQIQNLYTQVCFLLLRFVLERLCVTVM
Summary of the method: as §1

ETV2 = target: T10, ETV2 (Homo sapiens, UniProt O00321 1-342); conditions: protein: recombinant; tags: N-terminal GST; dsDNA, one strand shown
T10 sequence: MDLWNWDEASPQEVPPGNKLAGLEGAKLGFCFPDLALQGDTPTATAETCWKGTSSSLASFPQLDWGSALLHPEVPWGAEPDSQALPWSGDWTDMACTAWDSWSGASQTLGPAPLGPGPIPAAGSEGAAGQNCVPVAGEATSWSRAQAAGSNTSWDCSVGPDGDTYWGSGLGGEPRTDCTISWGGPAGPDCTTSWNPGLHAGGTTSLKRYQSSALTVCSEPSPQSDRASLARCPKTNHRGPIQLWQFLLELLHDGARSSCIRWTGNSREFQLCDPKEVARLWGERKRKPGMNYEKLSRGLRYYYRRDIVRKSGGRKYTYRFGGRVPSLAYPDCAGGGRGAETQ
Summary of the method: as §1

ELF3 = target: T11, ELF3 (Homo sapiens, UniProt P78545 1-371); conditions: protein: recombinant; tags: N-terminal GST; dsDNA, one strand shown
T11 sequence: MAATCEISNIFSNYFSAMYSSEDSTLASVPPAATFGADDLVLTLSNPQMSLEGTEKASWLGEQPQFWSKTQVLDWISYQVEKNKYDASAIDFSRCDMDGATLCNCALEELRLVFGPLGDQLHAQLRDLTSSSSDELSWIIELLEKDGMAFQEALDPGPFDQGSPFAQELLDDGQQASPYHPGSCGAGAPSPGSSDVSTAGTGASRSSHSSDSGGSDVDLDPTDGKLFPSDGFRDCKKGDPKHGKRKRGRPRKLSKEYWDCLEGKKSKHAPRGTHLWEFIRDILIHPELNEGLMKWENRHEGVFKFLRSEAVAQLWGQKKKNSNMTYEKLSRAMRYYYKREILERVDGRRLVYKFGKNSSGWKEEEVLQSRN
Summary of the method: as §1

CRX = CRX (Homo sapiens, UniProt O43186 1-299); conditions: protein: recombinant; tags: N-terminal GST; dsDNA, one strand shown
Summary of the method: as §1

ETV1 = ETV1 (Homo sapiens, UniProt P50549 1-477); conditions: protein: recombinant; tags: N-terminal GST; dsDNA, one strand shown
Summary of the method: as §1

Sequence of ETV5 (P41161 whole entry): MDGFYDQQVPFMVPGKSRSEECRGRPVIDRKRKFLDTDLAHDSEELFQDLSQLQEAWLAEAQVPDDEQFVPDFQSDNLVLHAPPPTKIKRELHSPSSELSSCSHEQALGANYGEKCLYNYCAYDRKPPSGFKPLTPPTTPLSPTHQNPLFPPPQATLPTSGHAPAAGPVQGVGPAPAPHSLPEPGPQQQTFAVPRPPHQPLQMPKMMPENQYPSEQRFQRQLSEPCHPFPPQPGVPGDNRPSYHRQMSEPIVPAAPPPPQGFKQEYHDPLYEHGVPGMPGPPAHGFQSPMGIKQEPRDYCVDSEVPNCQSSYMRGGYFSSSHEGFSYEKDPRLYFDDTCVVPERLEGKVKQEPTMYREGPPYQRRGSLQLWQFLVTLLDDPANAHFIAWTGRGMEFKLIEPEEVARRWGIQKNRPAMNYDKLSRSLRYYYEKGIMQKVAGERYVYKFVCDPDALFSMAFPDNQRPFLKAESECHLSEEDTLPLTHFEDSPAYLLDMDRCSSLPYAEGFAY
Sequence of SPIB (Q01892 whole entry): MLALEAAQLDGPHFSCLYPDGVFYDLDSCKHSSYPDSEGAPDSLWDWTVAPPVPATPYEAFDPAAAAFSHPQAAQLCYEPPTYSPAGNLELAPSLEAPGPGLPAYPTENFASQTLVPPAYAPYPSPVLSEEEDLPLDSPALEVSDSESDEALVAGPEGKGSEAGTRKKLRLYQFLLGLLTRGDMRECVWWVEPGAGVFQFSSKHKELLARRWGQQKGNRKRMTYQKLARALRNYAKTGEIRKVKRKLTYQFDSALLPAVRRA
Sequence of CRX (O43186 whole entry): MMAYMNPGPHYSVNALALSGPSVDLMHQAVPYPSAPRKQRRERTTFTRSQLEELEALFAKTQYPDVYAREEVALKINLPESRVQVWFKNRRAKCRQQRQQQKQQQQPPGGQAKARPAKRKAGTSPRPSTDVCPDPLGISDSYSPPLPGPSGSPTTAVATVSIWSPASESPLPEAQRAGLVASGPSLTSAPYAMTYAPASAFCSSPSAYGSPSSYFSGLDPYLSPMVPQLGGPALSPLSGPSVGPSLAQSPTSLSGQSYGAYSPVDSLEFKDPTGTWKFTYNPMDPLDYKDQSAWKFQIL
Sequence of ELF1 (P32519 whole entry): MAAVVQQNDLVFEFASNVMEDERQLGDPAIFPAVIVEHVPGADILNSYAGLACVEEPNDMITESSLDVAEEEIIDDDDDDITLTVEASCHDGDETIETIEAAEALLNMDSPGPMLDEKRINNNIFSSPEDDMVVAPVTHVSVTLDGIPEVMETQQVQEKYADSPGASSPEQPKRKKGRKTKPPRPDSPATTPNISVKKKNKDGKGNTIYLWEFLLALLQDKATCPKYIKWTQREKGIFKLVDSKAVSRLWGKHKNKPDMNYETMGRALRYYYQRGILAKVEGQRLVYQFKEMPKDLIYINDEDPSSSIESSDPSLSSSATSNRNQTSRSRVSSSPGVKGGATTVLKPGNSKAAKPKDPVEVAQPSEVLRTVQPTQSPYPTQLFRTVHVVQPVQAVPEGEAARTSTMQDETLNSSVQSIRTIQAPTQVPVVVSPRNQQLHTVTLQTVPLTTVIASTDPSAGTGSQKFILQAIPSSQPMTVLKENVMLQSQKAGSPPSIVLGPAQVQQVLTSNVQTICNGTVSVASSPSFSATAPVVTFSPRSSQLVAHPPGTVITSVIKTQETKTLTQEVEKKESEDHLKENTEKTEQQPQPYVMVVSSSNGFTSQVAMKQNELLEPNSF
Sequence of ETV1 (P50549 whole entry): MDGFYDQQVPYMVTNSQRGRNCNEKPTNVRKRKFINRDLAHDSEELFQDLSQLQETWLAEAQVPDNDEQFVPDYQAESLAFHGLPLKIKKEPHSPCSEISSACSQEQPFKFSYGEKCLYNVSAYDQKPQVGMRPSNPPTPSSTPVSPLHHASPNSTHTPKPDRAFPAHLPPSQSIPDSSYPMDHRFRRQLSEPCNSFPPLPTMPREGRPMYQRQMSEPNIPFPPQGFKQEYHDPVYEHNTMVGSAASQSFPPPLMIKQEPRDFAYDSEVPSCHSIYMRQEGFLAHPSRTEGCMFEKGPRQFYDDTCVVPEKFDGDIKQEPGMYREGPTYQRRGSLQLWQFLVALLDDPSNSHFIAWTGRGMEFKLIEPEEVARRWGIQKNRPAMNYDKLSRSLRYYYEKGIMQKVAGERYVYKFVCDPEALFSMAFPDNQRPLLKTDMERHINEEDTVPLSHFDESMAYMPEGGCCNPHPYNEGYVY
Sequence of ELF4 (Q99607 whole entry): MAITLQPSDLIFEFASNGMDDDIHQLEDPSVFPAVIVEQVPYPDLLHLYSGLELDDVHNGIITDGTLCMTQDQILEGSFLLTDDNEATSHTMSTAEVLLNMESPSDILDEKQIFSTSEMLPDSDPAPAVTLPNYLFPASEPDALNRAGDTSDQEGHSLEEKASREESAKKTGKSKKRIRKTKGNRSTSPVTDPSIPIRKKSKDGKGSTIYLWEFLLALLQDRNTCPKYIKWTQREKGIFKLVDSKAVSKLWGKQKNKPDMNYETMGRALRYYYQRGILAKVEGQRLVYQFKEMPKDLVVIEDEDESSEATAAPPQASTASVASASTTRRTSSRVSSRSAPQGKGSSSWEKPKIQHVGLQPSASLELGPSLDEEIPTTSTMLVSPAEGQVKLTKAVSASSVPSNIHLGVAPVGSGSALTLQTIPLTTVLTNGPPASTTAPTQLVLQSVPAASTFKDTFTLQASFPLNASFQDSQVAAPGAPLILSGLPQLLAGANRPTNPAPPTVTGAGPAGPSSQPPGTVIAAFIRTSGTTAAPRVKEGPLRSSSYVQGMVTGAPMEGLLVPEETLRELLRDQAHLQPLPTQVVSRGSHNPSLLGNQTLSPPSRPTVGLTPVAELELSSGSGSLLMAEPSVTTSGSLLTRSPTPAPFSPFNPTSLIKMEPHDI
Sequence of HSF1 (Q00613 whole entry): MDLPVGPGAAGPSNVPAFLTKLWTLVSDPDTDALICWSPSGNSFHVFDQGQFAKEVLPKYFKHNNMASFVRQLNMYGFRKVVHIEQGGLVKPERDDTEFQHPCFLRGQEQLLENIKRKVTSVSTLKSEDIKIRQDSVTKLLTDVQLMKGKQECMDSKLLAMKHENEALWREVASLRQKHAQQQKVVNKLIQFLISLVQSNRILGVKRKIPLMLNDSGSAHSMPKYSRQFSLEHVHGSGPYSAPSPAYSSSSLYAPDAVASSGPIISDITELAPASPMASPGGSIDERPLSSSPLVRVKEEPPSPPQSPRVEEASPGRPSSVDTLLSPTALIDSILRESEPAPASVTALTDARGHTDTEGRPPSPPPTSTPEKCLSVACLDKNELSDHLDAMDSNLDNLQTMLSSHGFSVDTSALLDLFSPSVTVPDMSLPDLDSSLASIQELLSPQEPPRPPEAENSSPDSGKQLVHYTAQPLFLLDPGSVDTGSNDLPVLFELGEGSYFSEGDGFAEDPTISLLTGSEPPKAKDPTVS

With TATGCT the binding signal (FLI1) was 1.28 fold enrichment (6-mer frequency, TF over GST control), the binding signal (ELK1) was 1.28 fold enrichment (6-mer frequency, TF over GST control) and the binding signal (GABPA) was 1.32 fold enrichment (6-mer frequency, TF over GST control). The binding signal (ERG) was 1.26 fold enrichment (6-mer frequency, TF over GST control), the binding signal (ELF1) was 1.29 fold enrichment (6-mer frequency, TF over GST control) and the binding signal (EHF) was 1.33 fold enrichment (6-mer frequency, TF over GST control). The binding signal (SPI1) was 1.41 fold enrichment (6-mer frequency, TF over GST control), the binding signal (SPIB) was 1.33 fold enrichment (6-mer frequency, TF over GST control) and the binding signal (ELK3) was 1.22 fold enrichment (6-mer frequency, TF over GST control). The binding signal (FEV) was 1.24 fold enrichment (6-mer frequency, TF over GST control), the binding signal (ETV5) was 1.39 fold enrichment (6-mer frequency, TF over GST control) and the binding signal (HSF1) was 1.41 fold enrichment (6-mer frequency, TF over GST control). For the same sequence, the binding signal (SPIC) was 1.6 fold enrichment (6-mer frequency, TF over GST control), the binding signal (ELF4) was 1.31 fold enrichment (6-mer frequency, TF over GST control) and the binding signal (ELK4) was 1.4 fold enrichment (6-mer frequency, TF over GST control). The binding signal (ETV2) was 1.3 fold enrichment (6-mer frequency, TF over GST control), the binding signal (ELF3) was 1.37 fold enrichment (6-mer frequency, TF over GST control) and the binding signal (CRX) was 1.51 fold enrichment (6-mer frequency, TF over GST control). For the same sequence, the binding signal (ETV1) was 1.29 fold enrichment (6-mer frequency, TF over GST control).
